# The panel holds about 79,000 compounds, 15% with a hit somewhere; the sample as a whole holds those more often. Unmarked numbers belong to inactive results. Activity calls are given as the source filed them. Rule as the data show it: active = growth inhibition above about 70%; inactive = the rest.
# What was measured:
# [1] = NCI Yeast Anticancer Drug Screen. Data for the rad50 strain (AID 155);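 also: 0% = growth of vehicle-only cultures of the same strain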; conditions: S. cerevisiae rad50 strain growth inhibition, active compounds read high
# Method in brief: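 DNA repair mutant yeast, compound exposure, growth read-out; inhibition is taken relative to vehicle.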
# [2] = NCI Yeast Anticancer Drug Screen. Data for the mec2-1 strain (AID 157); conditions: S. cerevisiae mec2-1 strain, active compounds read high
# Method in brief: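 Using mec2-1 yeast: add compound, measure growth, express inhibition versus vehicle-treated cultures.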
# [3] = NCI Yeast Anticancer Drug Screen. Data for the sgs1 mgt1 strain (AID 161);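 also: 0% = growth of cultures given vehicle only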; conditions: S. cerevisiae sgs1 mgt1 strain, active compounds read high
# Method in brief: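 This yeast growth screen uses a strain with defined DNA-repair lesions; compound-treated growth is compared with vehicle-treated growth.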
# [4] = NCI Yeast Anticancer Drug Screen. Data for the cln2 rad14 strain (AID 165);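 also: 0% = growth equal to vehicle treated cultures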; conditions: S. cerevisiae cln2 rad14 strain, active compounds read high
# Method in brief: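 Yeast strain cln2 rad14, bearing defects in cell cycle control and DNA repair, serves as the test system; values reflect growth inhibition compared with vehicle.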
# [5] = NCI Yeast Anticancer Drug Screen. Data for the bub3 strain (AID 167); conditions: S. cerevisiae bub3 mutant strain, active compounds read high
# Method in brief: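 In this screen, a yeast mutant lacking normal mitotic checkpoint function is challenged with compound. Relative growth versus vehicle gives the inhibition value.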
# [6] = NCI Yeast Anticancer Drug Screen. Data for the mlh1 rad18 strain (AID 175); conditions: S. cerevisiae mlh1 rad18 strain growth inhibition, active compounds read high
# Method in brief: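 Steps: expose repair-defective yeast to compound; measure growth; express inhibition against vehicle-treated controls.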
# [7] = at 5.0 µM (retest, dose inferred, filed as 0.5)
# [8] = at 50.0 µM (retest, dose inferred, filed as 5.0)
SMILES,"growth inhibition [1, 7] [%]","growth inhibition [1, 8]",growth inhibition ([1]; at 50.0 µM),"growth inhibition [2, 7] [%]","growth inhibition [2, 8]",growth inhibition ([2]; at 50.0 µM),"growth inhibition [3, 7] [%]","growth inhibition [3, 8]",growth inhibition ([3]; at 50.0 µM),"growth inhibition [4, 7] [%]","growth inhibition [4, 8]",growth inhibition ([4]; at 50.0 µM),"growth inhibition [5, 7] [%]","growth inhibition [5, 8]",growth inhibition ([5]; at 50.0 µM),"growth inhibition [6, 7] [%]","growth inhibition [6, 8]",growth inhibition ([6]; at 50.0 µM)
OCC(O)C(O)C(O)/C=N\Nc1ccccc1 (configuration not stated),9,19%,49.6%,-3,-6%,44.4%,-5,15%,39.5%,-3,-7%,43%,1,31%,51.5%,16,42%,18.1%
CCc1nc(N)nc(N)c1-c1ccc(NCCCCCCCCCCCCN)c([N+](=O)[O-])c1,-18,99% (active),94.2% (active),-11,99% (active),99.2% (active),-1,99% (active),40.4%,-24,98% (active),87% (active),-5,99% (active),98.5% (active),-19,99% (active),98.7% (active)
O=c1c2ccccc2sc2c(CO)ccc(NCCN3CCCCC3)c12,-5,45%,71.2% (active),6,-21%,23.6%,-9,35%,34.5%,-21,13%,24.5%,12,13%,25.4%,2,40%,40.1%
CC(c1ccc2cccc(F)c2c1)c1ccccc1C(=O)O (configuration not stated),3,99% (active),99% (active),6,98% (active),96% (active),-1,96% (active),98.2% (active),1,98% (active),97.5% (active),0,97% (active),93.9% (active),5,99% (active),98.2% (active)
Cc1cc(N(CCCCl)CCCCl)ccc1C=Nc1cccc(Cl)c1,-7,40%,79% (active),-7,12%,32.8%,-4,65%,80.7% (active),3,-2%,-21.6%,-1,59%,61%,-10,23%,68.2%
CC(C)(C)C(=O)OC(N)/C=C/c1ccccc1 (configuration not stated),21,24%,1.75%,15,16%,-10.2%,13,-36%,78.8% (active),14,-52%,36.7%,7,-24%,82.7% (active),23,24%,-19.9%
COc1ccc2c(c1)c(=O)c1c(NCCN(C)C)ccc3nnn2c31,13,51%,28.2%,-18,14%,14.4%,6,4%,10.2%,-13,37%,18.9%,-4,43%,11.6%,-10,-12%,79.7% (active)
CCN(CC)CCCC(=O)Nc1cc(OC)cc2cccnc12,2,0%,3.65%,15,-3%,6.3%,8,1%,-4.7%,1,-1%,-2.55%,1,-3%,-1.85%,2,-1%,13.4%
COC(=O)c1cc(/C=C/c2ccccc2)on1,-3,3%,-3.75%,5,1%,0.55%,2,8%,10.5%,-4,-14%,82.2% (active),6,14%,2.75%,-3,2%,-9.55%
CCC(C)OC(=O)Nc1cccc(Cl)c1 (configuration not stated),12,61%,83.4% (active),-7,1%,23.9%,4,14%,79.5% (active),6,-16%,14.8%,-19,-8%,1.4%,5,29%,78.8% (active)
CN(C)C(=O)/C=C/c1c[nH]c(=O)[nH]c1=O,-146,-149%,-5.65%,-47,-49%,-2.3%,-63,-68%,1.05%,-58,-64%,19.1%,-73,-78%,-3.35%,-149,-119%,2.75%
O=C(O)CCC(=O)NNc1ccccc1,8,68%,57.9%,-1,66%,85.9% (active),12,58%,61.9%,8,81% (active),83.2% (active),14,91% (active),90.3% (active),20,94% (active),86.1% (active)
COC(=O)[C@@]12OC[C@]34[C@H]([C@@H](O)[C@@H]1O)[C@@]1(C)CC(=O)C(O)=C(C)[C@@H]1C[C@H]3OC(=O)[C@H](OC(=O)C(Cc1ccccc1)NC(=O)OC(C)(C)C)[C@@H]24 (some centres not stated),24,73% (active),85.8% (active),26,68%,79.2% (active),27,82% (active),86.8% (active),33,78% (active),85.9% (active),31,80% (active),83.3% (active),3,58%,-65.6%
Cc1cc(O)ccc1C1(c2ccc(F)cc2)OC(=O)c2ccccc21 (configuration not stated),31,99% (active),90.1% (active),32,99% (active),91.8% (active),37,99% (active),88.2% (active),31,97% (active),91.5% (active),29,98% (active),90.3% (active),45,99% (active),89.6% (active)
O=C1CN(c2cccc(Cl)c2)C(=O)CN1/N=C/c1ccc[nH]1,4,-3%,98.4% (active),7,0%,99.2% (active),10,0%,98.7% (active),2,-3%,97.9% (active),1,-3%,98.3% (active),-3,-5%,99% (active)
CCN(CC)CCOc1ccc(NC(=S)Nc2ccc(OCC(C)C)cc2)cc1,2,54%,66.1%,29,65%,34.1%,42,76% (active),81.8% (active),10,53%,83.9% (active),4,47%,76% (active),46,74% (active),80.9% (active)
Clc1ccc(CN2COc3c(ccc4cccnc34)C2)cc1,1,36%,97.1% (active),-2,65%,64.5%,-1,97% (active),99.4% (active),1,97% (active),77.5% (active),-4,85% (active),77.5% (active),2,95% (active),93% (active)
O=C1CSC(=S)N1c1ccc(F)cc1F,8,86% (active),89.8% (active),-2,82% (active),22.6%,10,78% (active),65.2%,-3,16%,-9%,-3,84% (active),83.8% (active),3,89% (active),70.2% (active)
CCOC(=O)Cc1[nH]c(C(=O)c2ccccc2)cc1C(=O)c1ccccc1,20,87% (active),-44.6%,11,81% (active),-9.35%,-1,88% (active),-36.1%,7,97% (active),5%,-2,97% (active),-24.4%,17,89% (active),-42.9%

# — PubChem BioAssay (NCI)
